# Calls of active or inactive are those of the source. Unless noted, how the calls were made is not given here.
# Key:
# [1] = A549 cell viability effects, profiling panel, calcein-AM fluorescence, 48 h, basal (AID 1162); details: higher = more signal; further: test concentration not given here
# [2] = adipocyte viability effects, profiling panel, cell-based, 3T3-L1 adipocytes, calcein-AM fluorescence, 48 h, basal (AID 1163); details: 3T3-L1 adipocytes viability, higher = more signal; further: test concentration not given here
# [3] = HepG2 cell viability effects, profiling panel, calcein-AM fluorescence, 48 h, basal (AID 1164); details: higher = more signal; further: test concentration not given here
# [4] = MM1S cell viability effects, profiling panel, calcein-AM fluorescence, 48 h, basal (AID 1165); details: higher = more signal;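 further: viability of MM1S multiple myeloma cells under basal unstimulated conditions; test concentration not given here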
# [5] = basal RPMI8226 viability, no added stimulus, profiling panel, cell-based, calcein-AM fluorescence, 48 h, PK04 Diversity Set (AID 1166); details: RPMI8226 myeloma viability, higher = more signal;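 further: cells grown under basal conditions without added stimulus; test concentration not given here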
# [6] = basal HepG2 mitochondrial membrane potential changes, profiling panel, cell-based, JC-1 fluorescence, 24 h, 100 nL compound (AID 1167); details: higher = more signal; further: test concentration not given here
# [7] = basal 3T3-L1 adipocyte mitochondrial potential changes, profiling panel, cell-based, JC-1 fluorescence, 3T3-L1 adipocytes, 24 h, 100 nL compound (AID 1168); details: JC-1 mitochondrial fluorescence, higher = more signal, called active from +8 up or from −8 down; further: test concentration not given here
# [8] = basal RPMI8226 mitochondrial membrane potential changes, profiling panel, cell-based, JC-1 fluorescence, 24 h, 100 nL compound (AID 1169); details: RPMI8226 myeloma, JC-1 mitochondrial potential fluorescence, higher = more signal; further: test concentration not given here
# [9] = basal MM1S mitochondrial membrane potential changes, profiling panel, cell-based, JC-1 fluorescence, 24 h, 100 nL compound (AID 1170); details: higher = more signal; further: test concentration not given here
# [10] = A549 lung cancer cell viability effects, profiling panel, resazurin fluorescence, 24 h, PK04 Diversity Set (AID 1171); details: higher = more signal, called active from +8 up or from −8 down; further: test concentration not given here
# [11] = HepG2 liver cancer cell viability effects, profiling panel, resazurin fluorescence, 24 h, PK04 Diversity Set (AID 1172); details: higher = more signal; further: test concentration not given here
# [12] = basal S. cerevisiae growth modulation, no modifier, primary screen, OD600, strain BY4716, 24 h, basal condition (AID 1173); details: OD600, 24 h, higher = more signal, called active from +8 up or from −8 down
# [13] = MM1S myeloma cell viability, profiling panel, resazurin fluorescence, basal, 24 h, PK04 Diversity Set (AID 1174); details: higher = more signal, called active from +8 up or from −8 down;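 further: MM1S multiple myeloma cell line; test concentration not given here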
# [14] = biological target: Dihydroorotate dehydrogenase (quinone), mitochondrial (Plasmodium falciparum (isolate 3D7)) (UniProt Q08210); assay: PfDHODH enzyme inhibitors, primary screen, biochemical, C-terminal His tag, absorbance 600 nm (AID 1175); details: DCIP absorbance 600 nm, higher = more signal, called active from +8 up or from −8 down;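 further: recombinant parasite enzyme with a five histidine tag at its C terminus; test concentration not given here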
# Chain of Dihydroorotate dehydrogenase (quinone), mitochondrial (Plasmodium falciparum (isolate 3D7)) (Q08210 whole entry, looked up): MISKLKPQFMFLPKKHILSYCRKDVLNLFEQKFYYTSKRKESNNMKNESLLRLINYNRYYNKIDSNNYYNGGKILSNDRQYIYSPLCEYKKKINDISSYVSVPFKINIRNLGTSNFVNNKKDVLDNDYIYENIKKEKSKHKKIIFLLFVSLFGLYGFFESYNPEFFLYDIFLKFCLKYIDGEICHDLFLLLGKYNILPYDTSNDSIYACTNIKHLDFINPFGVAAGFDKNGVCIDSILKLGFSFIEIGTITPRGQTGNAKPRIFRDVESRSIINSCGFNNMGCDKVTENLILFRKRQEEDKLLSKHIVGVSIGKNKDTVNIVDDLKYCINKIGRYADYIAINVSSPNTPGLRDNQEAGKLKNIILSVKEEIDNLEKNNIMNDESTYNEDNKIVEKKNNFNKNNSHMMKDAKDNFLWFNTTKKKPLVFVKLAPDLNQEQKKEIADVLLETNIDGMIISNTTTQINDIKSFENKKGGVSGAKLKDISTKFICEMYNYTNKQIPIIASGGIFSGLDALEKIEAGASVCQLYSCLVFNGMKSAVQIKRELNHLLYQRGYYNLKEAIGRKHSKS
# [15] = P. aeruginosa biofilm formation inhibitors, primary screen, strain PAO1, LB-PBS medium, absorbance 600 nm (AID 1176); further: test concentration not given here; details: P. aeruginosa PAO1 growth/biofilm, A600, 12 h; higher = more signal
# [16] = S. cerevisiae RM11-1a growth modifiers, primary screen, strain RM11-1a, OD600, basal, 24 h (AID 1177); details: OD600, 24 h, higher = more signal, called active from +8 up or from −8 down;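 further: cultures grown under basal conditions with no added stressor; test concentration not given here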
# [17] = E. coli acrAB mutant growth effects, primary screen, E. coli filamentation inducers, strain DRC39, OD650, 24 h (AID 1178); details: higher = more signal, called active from +8 up or from −8 down;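 further: growth measured as culture turbidity by optical density at 650 nm; test concentration not given here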
# [18] = E. coli acrAB mutant growth effects, primary screen, E. coli filamentation inducers, strain DRC39, OD650, 48 h (AID 1179);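 further: screen aims at cell division blockers that make cells filament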; details: E. coli DRC39 delta-acrAB growth, higher = more signal, called active from +8 up or from −8 down
# [19] = RPMI8226 myeloma cell viability, profiling panel, resazurin fluorescence, basal, 24 h, PK04 Diversity Set (AID 1180); details: higher = more signal;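 further: RPMI8826 multiple myeloma cell line at 5000 cells per well; test concentration not given here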
# [20] = biological target: E3 ubiquitin-protein ligase XIAP (Homo sapiens) (UniProt P98170); assay: XIAP binders, primary screen, biophysical, small-molecule microarray, fluorescence 635 nm (AID 1181); details: small-molecule microarray binding, higher = more signal;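 further: score merges 667 nm emission and signal to noise over triplicate slides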
# Chain of E3 ubiquitin-protein ligase XIAP (Homo sapiens) (P98170 whole entry, looked up): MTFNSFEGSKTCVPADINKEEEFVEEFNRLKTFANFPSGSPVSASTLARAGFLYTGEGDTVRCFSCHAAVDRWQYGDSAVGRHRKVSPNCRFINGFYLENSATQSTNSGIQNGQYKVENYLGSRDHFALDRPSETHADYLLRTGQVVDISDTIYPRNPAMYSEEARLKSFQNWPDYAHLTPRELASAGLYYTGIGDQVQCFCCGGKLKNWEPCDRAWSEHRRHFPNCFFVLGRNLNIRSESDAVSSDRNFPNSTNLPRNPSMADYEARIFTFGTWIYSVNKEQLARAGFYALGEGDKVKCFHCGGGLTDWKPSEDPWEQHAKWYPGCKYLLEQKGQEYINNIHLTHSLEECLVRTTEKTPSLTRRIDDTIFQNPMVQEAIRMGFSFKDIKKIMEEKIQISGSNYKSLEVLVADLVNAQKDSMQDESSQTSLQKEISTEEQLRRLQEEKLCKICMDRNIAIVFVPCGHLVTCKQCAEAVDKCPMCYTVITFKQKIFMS
compound,measurement,setting,value
[N-]=[N+]=Nc1ccccc1C[C@@]1(C(=O)O)N=C(c2ccc(OCCCO)cc2)O[C@@H]1c1ccccc1,z-score,[1],-0.0649
same,z-score,[2],-0.532
same,z-score,[3],-0.222
same,z-score,[4],-1.78
same,z-score,[5],-1.26
same,z-score,[6],-1.65
same,z-score,[7],-0.0754 (inactive)
same,z-score,[8],0.00697
same,z-score,[9],-0.187
same,z-score,[10],0.293 (inactive)
same,z-score,[11],1.06
same,z-score,[12],-2.01 (inactive)
same,z-score,[13],-0.161 (inactive)
same,composite z-score,[14],0.624 (inactive)
same,z-score,[15],0.342 (inactive)
same,z-score,[16],-0.583 (inactive)
same,z-score,[17],-0.26 (inactive)
same,z-score,[18],-0.523 (inactive)
same,z-score,[19],0.229
same,composite z-score,[20],0.427
CCCC[C@@H]1C[C@H]1[C@@H](NC(=O)c1cccnc1)c1ccc(-c2ccccc2)cc1,z-score,[1],-1.42
same,z-score,[2],-0.438
same,z-score,[3],-0.886
same,z-score,[4],-1.14
same,z-score,[5],-2.21
same,z-score,[6],-0.608
same,z-score,[7],-1.18 (inactive)
same,z-score,[8],-0.642
same,z-score,[9],-1.13
same,z-score,[10],3.07 (inactive)
same,z-score,[11],1.6
same,z-score,[12],-3.34 (inactive)
same,z-score,[13],1.1 (inactive)
same,composite z-score,[14],-0.106 (inactive)
same,z-score,[15],-0.0982 (inactive)
same,z-score,[16],-0.402 (inactive)
same,z-score,[17],-0.88 (inactive)
same,z-score,[18],-0.762 (inactive)
same,z-score,[19],2.9
same,composite z-score,[20],0.0302
O=C1c2ccccc2[C@@]2(Cc3ccccc3N(C3CC3)C2=O)[C@H](c2ccc(CO)cc2)N1C1CCCCC1,z-score,[1],-0.506
same,z-score,[2],-0.621
same,z-score,[3],-0.578
same,z-score,[4],-0.258
same,z-score,[5],-2.4
same,z-score,[6],-0.266
same,z-score,[7],-0.971 (inactive)
same,z-score,[8],0.818
same,z-score,[9],0.144
same,z-score,[10],-0.179 (inactive)
same,z-score,[11],-0.319
same,z-score,[12],0.979 (inactive)
same,z-score,[13],-0.36 (inactive)
same,composite z-score,[14],-4.68 (inactive)
same,z-score,[15],0.264 (inactive)
same,z-score,[16],1.24 (inactive)
same,z-score,[17],0.609 (inactive)
same,z-score,[18],0.106 (inactive)
same,z-score,[19],-0.546
same,composite z-score,[20],0.242
O=C1O[C@H](c2ccccc2)[C@H](c2ccccc2)N2[C@H]1[C@@H](C(=O)O)[C@]1(C(=O)Nc3ccccc31)[C@H]2c1ccc(O)cc1,z-score,[1],0.29
same,z-score,[2],-0.268
same,z-score,[3],-0.733
same,z-score,[4],0.0137
same,z-score,[5],0.605
same,z-score,[6],-1.33
same,z-score,[7],-1.43 (inactive)
same,z-score,[8],0.73
same,z-score,[9],0.0818
same,z-score,[10],0.769 (inactive)
same,z-score,[11],-0.401
same,z-score,[12],0.671 (inactive)
same,z-score,[13],0.186 (inactive)
same,composite z-score,[14],-1.66 (inactive)
same,z-score,[15],1.53 (inactive)
same,z-score,[16],0.473 (inactive)
same,z-score,[17],0.293 (inactive)
same,z-score,[18],-0.221 (inactive)
same,z-score,[19],0.494
same,composite z-score,[20],-0.237
C=CC[C@H](OC(=O)Nc1ccc(OC)cc1)c1ccc(O)c2ccccc12,z-score,[1],-1.39
same,z-score,[2],-1.07
same,z-score,[3],-3.1
same,z-score,[4],-2.8
same,z-score,[5],-4.26
same,z-score,[6],-2.68
same,z-score,[7],-1.05 (inactive)
same,z-score,[8],-1.02
same,z-score,[9],-2.15
same,z-score,[10],-0.745 (inactive)
same,z-score,[11],-0.878
same,z-score,[12],-16.7 (active)
same,z-score,[13],-6.07 (inactive)
same,composite z-score,[14],-7.13 (inactive)
same,z-score,[15],1.82 (inactive)
same,z-score,[16],-20 (active)
same,z-score,[17],0.852 (inactive)
same,z-score,[18],0.148 (inactive)
same,z-score,[19],-4.15
same,composite z-score,[20],-0.0872
